Screening results (PubChem)
Only some compounds are listed: those with a hit (about 3.7% of all), similar ones and a draw of the others.
BoNT-F LC inh = BoNT/F light chain protease inhibitors, primary screen, biochemical, flow cytometry, MLPCN library; AID 588497, 2011; 360,000 tested, 0.22% active; Multiplex microsphere protease cleavage assay; inhibition, % at 10 µM; in the data active = inhibition above about 35%, passing the limit was not always enough; inconclusive = no clear call, values can overlap the other calls
BoNT A protease = BoNT/A light chain protease inhibitors, primary screen, biochemical, flow cytometry, MLPCN library; inhibition, % at 10 µM; 360,000 tested, 0.17% active; multiplex microsphere protease substrate cleavage; Botulinum neurotoxin type A light chain protease (Clostridium botulinum A str. ATCC 3502)
Anthrax LF prot = Bacillus anthracis LF protease inhibitors, primary screen, biochemical, multiplex microsphere, MLPCN library. Lethal factor (Bacillus anthracis), P15917. 360,000 tested, 0.12% active. multiplex microsphere protease cleavage assay. inhibition, % at 10 µM
Target sequence (P15917 whole entry, looked up): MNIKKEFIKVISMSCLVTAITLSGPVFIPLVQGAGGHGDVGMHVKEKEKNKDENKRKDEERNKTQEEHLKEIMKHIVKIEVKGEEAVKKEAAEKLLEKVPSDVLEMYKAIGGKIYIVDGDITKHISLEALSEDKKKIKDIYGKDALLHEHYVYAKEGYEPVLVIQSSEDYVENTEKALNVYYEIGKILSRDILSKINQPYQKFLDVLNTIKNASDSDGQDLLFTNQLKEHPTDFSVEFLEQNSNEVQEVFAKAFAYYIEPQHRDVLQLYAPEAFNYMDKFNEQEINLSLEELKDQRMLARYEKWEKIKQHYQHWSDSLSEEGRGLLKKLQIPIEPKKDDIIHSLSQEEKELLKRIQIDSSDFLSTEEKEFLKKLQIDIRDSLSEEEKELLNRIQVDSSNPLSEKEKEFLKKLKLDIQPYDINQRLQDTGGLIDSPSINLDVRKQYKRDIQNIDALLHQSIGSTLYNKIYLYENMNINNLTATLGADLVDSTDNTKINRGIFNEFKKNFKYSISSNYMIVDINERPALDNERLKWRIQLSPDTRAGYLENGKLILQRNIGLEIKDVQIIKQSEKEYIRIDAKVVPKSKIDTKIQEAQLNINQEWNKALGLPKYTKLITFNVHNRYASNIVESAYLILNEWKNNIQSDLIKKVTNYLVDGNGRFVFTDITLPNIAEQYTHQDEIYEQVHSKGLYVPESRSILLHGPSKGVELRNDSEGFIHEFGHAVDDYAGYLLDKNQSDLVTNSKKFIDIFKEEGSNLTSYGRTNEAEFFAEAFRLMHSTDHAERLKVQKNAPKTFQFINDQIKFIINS
Bead autofluor = compound fluorescence in toxin protease inhibitor counterscreen. compound autofluorescence counterscreen, microsphere flow cytometry; active compounds read high. fluorescence intensity (no concentration beside the values). 360,000 tested, 3.1% active; in the data active = fluorescence intensity above about 16000; inconclusive = no clear call, values can overlap the other calls
BJeLR viability = MLPCN primary cell-based screen for lethality selective to Ras in HRASV12 cells | BJeLR (HRASV12) viability, CellTiter-Glo ATP luminescence, 48 h | inhibition, % (no concentration beside the values) | 300,000 tested, 0.17% active; in the data active = inhibition above about 50%; inconclusive = no clear call, values can overlap the other calls
BH1578 lux ind = inducers of Vibrio cholerae quorum light production without autoinducers, primary screen, BH1578 luxS cqsA deficient, single point | activation, % at 18.7 µM | 350,000 tested, 0.16% active | AID 588436, 2011 | V. cholerae BH1578 lux reporter, luminescence, 6 h; in the data active = activation mostly above about 9.7%, no sharp cut-off; inconclusive = no clear call, values can overlap the other calls; inactive = mostly below about 3.7%
Large screens that a line does not name were inactive. Rule as the data show it, unless noted: active = inhibition above about 30%; inconclusive = no clear call, values can overlap the other calls; inactive = below that.

COc1ccc(Cc2c(-c3ccccc3)nc3cc(C)c(Br)c(C)n23)c(C)c1	none (no result: BJeLR viability, BH1578 lux ind)
CCCCn1nnnc1NCc1cccnc1	none
CCCCOC(=O)CCCN1C(=O)/C(=C2\SC(=S)N(CCCC(=O)OCCCC)C2=O)SC1=S	BoNT A protease 65, Anthrax LF prot 45
O=C(OCc1ccccc1)N1CCCCC1c1c(Cl)cccc1Br (stereo not drawn)	none (no result: BJeLR viability, BH1578 lux ind)
C[C@@H]1CCCCO[C@@H](CN(C)CC2CC2)[C@@H](C)CN([C@H](C)CO)C(=O)c2cc(N(C)C)ccc2O1	none (no result: BJeLR viability)
Cc1ccc(C(=O)C2C(=O)C3CCC2C3)cc1 (stereo not drawn)	none (no result: BJeLR viability)
CC1CC2(C)Oc3ccccc3C3OCC1(CO)C(C)C32 (stereo not drawn)	Bead autofluor 19211
COc1ccc(-c2nnc(NC(=O)c3ccc(S(=O)(=O)N4CCc5ccccc5C4)cc3)o2)cc1	BJeLR viability 76
CCOC(=O)c1ccc(S(=O)(=O)N2CCN(CC3CC=CCC3)CC2)cc1 (stereo not drawn)	BoNT A protease inconclusive, Bead autofluor 17091
CN(Cc1ccc(Cl)cc1Cl)C(=O)C1CC(=O)N(Cc2ccco2)C1 (stereo not drawn)	none (no result: BJeLR viability)
COc1ccc2occ(C(=O)c3coc4ccc(O)c(CN(C)C)c34)c2c1	Bead autofluor 23271
O=C1C=Cc2cccc3ccc(O)c1c23	BoNT A protease 61, Anthrax LF prot 38 (no result: BJeLR viability)
c1csc(-c2ncc3ccccn23)c1	none
CC(C)Sc1nc(O)c(Cc2ccccc2)c(=O)[nH]1	Bead autofluor 20324
CCOC(=O)c1c(C)[nH]c(C(=O)CSc2ccc(Cl)cc2)c1C	BoNT A protease inconclusive, Bead autofluor 16362
COC(=O)[C@]12CCCCC=C1N(CCC1=CCCCC1)C(=O)[C@H](CC(=O)N1CCN(C(=O)c3ccco3)CC1)C2	none (no result: BJeLR viability, BH1578 lux ind)
CCOc1ccc2nc(SCC(=O)NCc3ccco3)sc2c1	Bead autofluor 21294
Cc1ccc(NC(=O)CN(C)C(=O)c2cccc(S(=O)(=O)N3CCc4ccccc43)c2)cc1	none (no result: BJeLR viability)
O=C(OC1CC2CC1[C@H]1CCCCN1C2=O)N1CCN(C(=O)c2ccccc2)CC1 (stereo partly drawn)	none (no result: BJeLR viability, BH1578 lux ind)
CC(C)CCNC(=O)c1cnn2c(C(F)(F)F)cc(-c3ccco3)nc12	Bead autofluor 19781
COC(=O)c1cccnc1-n1c(=O)c2cccnc2n(Cc2ccc(Cl)cc2)c1=O	Bead autofluor 22186
CCOC(=O)c1c(C)[nH]c(C(=O)COC(=O)c2ccccn2)c1C	Bead autofluor 19471
CC1CCCCN1C/C=C/c1ccccc1[N+](=O)[O-] (stereo not drawn)	Bead autofluor 23342
CCSc1ccccc1C(=O)NCc1ccc(S(N)(=O)=O)cc1	Bead autofluor 23721
O=C(Nc1ccc2c3c(cccc13)CC2)c1ccco1	none
CSc1ccccc1NC(=O)Nc1ccc(Cl)cc1	Bead autofluor 20588
Cc1cccc2cc(C#N)c(NCCNC(=O)c3ccccc3)nc12	none (no result: BJeLR viability)
C(=N\Nc1nc2ccccc2[nH]1)/c1ccc2ncccc2c1	BJeLR viability 88
COc1cccc(C(C)(O)c2nc(-c3ccc(N(C)C)cc3)cs2)c1 (stereo not drawn)	none (no result: BJeLR viability)
CSc1ccccc1NC(=O)c1cc(-c2cccs2)on1	BoNT A protease inconclusive, Bead autofluor 24196
Cc1nc(C(F)(F)F)c(C(=O)NC(=O)Nc2ccccc2)s1	Bead autofluor 16731
Cc1ccc(S(=O)(=O)N2CCN(C(=O)CN3CCOCC3)C2C(C)C)cc1 (stereo not drawn)	Bead autofluor 22471
O=C(Cn1cnc2ccccc2c1=O)OCCCCN1C(=O)c2ccccc2C1=O	Bead autofluor 23990
Cc1ccnc(-n2c(C)cc(C=C3C(=O)N(C)C(=S)N(C)C3=O)c2C)c1	BoNT A protease 32 (no result: BH1578 lux ind)
COc1ccc(-c2oc3ccc(-c4cc(OC)c(OC)c(OC)c4)cc3c2C#Cc2ccccn2)cc1	none (no result: BJeLR viability)
CCCCN(C)c1c(C)nc2ccc(C(=O)N(CC)CCN(C)C)cn12	none (no result: BJeLR viability)
CCOC(=O)c1[nH]c2cc3c(cc2c1CCCN1C(=O)c2ccccc2C1=O)OCCO3	BoNT A protease inconclusive, Bead autofluor 19746
Cc1ccc(C2NC(c3ccc(C)cc3)C(C)C(=NO)C2C)cc1 (stereo not drawn)	none
O=C(NC1CCCC1)C(c1ccccn1)N(C(=O)c1csnn1)C1CCCCC1 (stereo not drawn)	none
Cc1ccc(CCNC(=O)C2CCCN(C(=O)N(C)C)C2)cc1 (stereo not drawn)	Bead autofluor 25529
COC(=O)C1=C(C)NC(C)=C(C(=O)OC)C1C(=O)OCC(=O)NC1CCCCC1C (stereo not drawn)	none (no result: BJeLR viability)
CCOc1nc(C)ccc1-c1noc(-c2ccco2)n1	Bead autofluor 20107
C=CCCCOc1ccc(C(=O)O)cc1	Bead autofluor 21372 (no result: BJeLR viability)
COc1ccc(C(CNC(=O)c2cccc(Br)c2)N2CCCC2)cc1 (stereo not drawn)	Bead autofluor 28340
CC1(C(=O)NC2CCCCC2)CCC(=O)N1CCOc1ccccc1 (stereo not drawn)	none (no result: BJeLR viability, BH1578 lux ind)
O=C(CSc1nc2ccc([N+](=O)[O-])cc2[nH]1)NC1CCCCC1	BoNT A protease inconclusive, Bead autofluor 20507
O=C(OCc1ccccc1F)c1ccc2c(c1)-c1ccccc1C2=O	Bead autofluor 19102
COc1ccccc1-c1cc(C(=O)NC(C)C)no1	none
O=C(COC(=O)c1cccc(S(=O)(=O)N2CCOCC2)c1)NC1CCCCC1	none (no result: BJeLR viability)
Cc1ccccc1SCC(=O)NCCCn1ccnc1	none
COc1ccc(OC)c(C(=O)c2coc3ccc(O)c(CN(C)C)c23)c1	BoNT-F LC inh inconclusive
Cc1noc(C)c1NC(=O)N(C)C[C@H]1Oc2c(NS(=O)(=O)c3cccs3)cccc2C(=O)N([C@H](C)CO)C[C@@H]1C	none (no result: BJeLR viability)
COc1ccc(C(=O)CC(C(=O)O)c2ccc3c(c2)OCO3)cc1OC (stereo not drawn)	none (no result: BJeLR viability)
CC(C)C(=O)N1CCC1(C)C(=O)Nc1cc(-c2ccccc2)nn1C (stereo not drawn)	none (no result: BJeLR viability)
COC(=O)c1ccc(CNC(=O)/C=C/c2cc([N+](=O)[O-])ccc2OC(F)F)cc1	Bead autofluor 19547
O=C1CC(=O)N(c2ccc(Cl)cc2Cl)C(=O)N1	Bead autofluor 21690
CCN(CC)S(=O)(=O)c1ccc(N2CCN(C)CC2)c(NC(=O)CN2C(=O)NC3(CCCCC3)C2=O)c1	none (no result: BJeLR viability)
COc1ccc(-c2ccc3c(c2)S(=O)(=O)c2cccc(C(=O)N4CCN(C5CCCCC5)CC4)c2C3=O)cc1OC	none (no result: BJeLR viability)
Cc1cccc(-n2c(CCn3nc(C)c([N+](=O)[O-])c3C)n[nH]c2=S)c1	Bead autofluor 16467
